Measurements from publication PMC4336329 (PLoS ONE, 2015).
In all, about 310,000 compounds went through this assay and about 14,000 (4.5%) showed an effect of 50% or more. The effect is printed as a negative number. The full list was thinned out, with strong results kept by preference.

Target: human ether-à-go-go-related gene (hERG) potassium channel (human, UniProt Q12809)
Test: primary screen, population patch clamp on CHO cells stably expressing hERG; higher = less effect of the substance
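Note: peak tail current of the secondary pulse compared with the same well before compound.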

human ether-à-go-go-related gene (hERG) potassium channel, sequence (Q12809 whole entry, looked up): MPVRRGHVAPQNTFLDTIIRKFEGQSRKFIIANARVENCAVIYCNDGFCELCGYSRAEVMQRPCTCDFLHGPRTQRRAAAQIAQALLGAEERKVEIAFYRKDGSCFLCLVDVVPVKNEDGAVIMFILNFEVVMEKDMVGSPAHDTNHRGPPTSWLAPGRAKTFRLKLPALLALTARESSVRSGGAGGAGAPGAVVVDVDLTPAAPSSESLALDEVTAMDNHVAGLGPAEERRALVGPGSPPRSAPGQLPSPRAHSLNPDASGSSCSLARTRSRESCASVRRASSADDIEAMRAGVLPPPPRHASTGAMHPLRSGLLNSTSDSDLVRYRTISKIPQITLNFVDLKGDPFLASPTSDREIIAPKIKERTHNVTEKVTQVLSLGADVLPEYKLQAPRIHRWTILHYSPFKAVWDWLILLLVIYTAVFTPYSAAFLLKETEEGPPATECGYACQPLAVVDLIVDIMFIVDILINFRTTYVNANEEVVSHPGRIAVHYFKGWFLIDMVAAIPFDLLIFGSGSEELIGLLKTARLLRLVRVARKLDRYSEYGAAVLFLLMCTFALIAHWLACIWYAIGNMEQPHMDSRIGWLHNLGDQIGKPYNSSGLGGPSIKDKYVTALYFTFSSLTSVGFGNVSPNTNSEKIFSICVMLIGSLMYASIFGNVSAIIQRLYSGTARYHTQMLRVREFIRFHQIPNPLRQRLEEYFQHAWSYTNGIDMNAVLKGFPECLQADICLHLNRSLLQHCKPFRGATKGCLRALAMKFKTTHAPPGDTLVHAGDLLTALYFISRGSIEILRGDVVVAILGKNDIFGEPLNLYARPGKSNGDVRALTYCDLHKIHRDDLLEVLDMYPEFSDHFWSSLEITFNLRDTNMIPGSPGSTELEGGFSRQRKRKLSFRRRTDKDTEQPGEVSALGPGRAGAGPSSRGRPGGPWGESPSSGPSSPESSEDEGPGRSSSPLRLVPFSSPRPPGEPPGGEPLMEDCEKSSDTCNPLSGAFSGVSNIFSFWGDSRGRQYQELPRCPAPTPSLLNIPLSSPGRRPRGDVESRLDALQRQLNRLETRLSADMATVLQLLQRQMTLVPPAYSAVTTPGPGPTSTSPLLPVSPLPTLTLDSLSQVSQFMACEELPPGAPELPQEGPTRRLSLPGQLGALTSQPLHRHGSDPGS

Row | SMILES | hERG current change (%, negative = inhibition) at 10uM [%]
1 | COc1ccc(Cl)cc1NC(=O)CSc1nc2sccc2c(=O)[nH]1 | 25.2
2 | O=C(c1cc(F)c(F)cc1Cl)N1CCN(c2ccc([N+](=O)[O-])c3ncccc23)CC1 | -67.4
3 | Cc1nn(Cc2ccccc2)c(C)c1C(=O)OCC(=O)c1cc(C)n(C2CC2)c1C | -10.2
4 | CN(C(=O)c1ccc(S(=O)(=O)N2CCCC2)cc1)C1CCS(=O)(=O)C1 (centres unmarked) | 4.75
5 | COc1cccc(CC2(CO)CCCN(Cc3ccc(-c4ccco4)cc3)C2)c1 (centres unmarked) | -3.75
6 | O=C(NC1CCCc2c1cnn2-c1ccc(F)cc1F)c1ccccn1 (centres unmarked) | 1.82
7 | O=C(O)C(=O)O.OC(CNC1CCCc2ccccc21)COc1ccc2ccccc2c1 (centres unmarked) | -72.3
8 | O=C1NC(=O)N(CCc2ccc(F)cc2)C(=O)/C1=C/c1cccs1 | 16.1
9 | O=C(NNC(=O)C12CC3CC(CC(C3)C1)C2)c1csc(N2CCOCC2)n1 | 11.3
10 | COc1ccc(C(O)(CCN2CCCCC2)C2CCCCC2)cc1.Cl (centres unmarked) | -27.4
11 | N#Cc1nc(Cc2cccc3ccccc23)oc1NCCN1CCCCC1 | -60.3
12 | CN(C(=O)CSc1ncc(C(F)(F)F)cc1Cl)c1c(N)n(Cc2ccccc2)c(=O)[nH]c1=O | 8.25
13 | CCOc1ccccc1NC(=O)C(NCC1(N2CCCCC2)CCCCC1)c1ccccc1.O=C(O)C(=O)O (centres unmarked) | -70.9
14 | CCOC(=O)N1CCC(NC(=O)CS(=O)Cc2nc(-c3ccc(Cl)cc3)oc2C)CC1 (centres unmarked) | -47.4
15 | COc1ccc(-n2c(SCC3CNC(=O)O3)nnc2-c2ccc(Cl)cc2)cc1 (centres unmarked) | -54.8
16 | O=C(O)c1cccc(Nc2c3ccccc3nc3ccccc23)c1 | 19.7
17 | Cc1cc(C)c2nc(N(CCCN(C)C)C(=O)c3ccc(S(=O)(=O)N4CCCCCC4)cc3)sc2c1.Cl | -20.3
18 | CCN1CCCC1CNCc1ccccc1OCc1ccc(F)cc1.Cl (centres unmarked) | -65
19 | COc1ccc(C)cc1S(=O)(=O)NCC(c1ccc2c(c1)OCO2)N1CCN(C)CC1 (centres unmarked) | -68.2
20 | Cc1ccc(NC(=O)c2cnc(N3CCN(c4ccccn4)CC3)c3ccccc23)c(Br)c1 | 10.7
21 | COc1ccc(CC(=O)NNS(=O)(=O)c2ccc(F)cc2)cc1OC | 0.969

Row | SMILES | hERG current change (%, negative = inhibition) at 10uM [%]
22 | CCCCn1nc(NC(=O)CCC)c2cc3cc(OC)ccc3nc21 | -3.42
23 | CCc1cc(=O)oc2cc(C)cc(OCC(=O)NCc3ccncc3)c12 | -54.8
24 | COc1ccc([N+](=O)[O-])cc1NS(=O)(=O)c1ccccc1 | 8.94
25 | [Cl-].c1ccc(C[n+]2cccc3c4ccccc4ccc32)cc1 | -15
26 | CC(C)Oc1ccc(NC(N)=O)cc1 | 1.14
27 | COc1cc(NC(=O)Cc2cccs2)c(C(=O)O)cc1OC | 21.7
28 | COC(=O)CN(C)C(=O)c1ccc(OC)c(OC2CCN(C(C)C)CC2)c1 | 13.1
29 | COc1ccc(OC)c(-c2nn(-c3ccccc3)cc2C(=O)NCC2CCCO2)c1 (centres unmarked) | 2.13
30 | O=C(c1ccc2c(c1)OCO2)C1CCCN(Cc2ccccc2OC(F)F)C1 (centres unmarked) | -58.8
31 | O=c1c2ccccc2nc2n1CCCCC2 | -4.17
32 | Cc1cc(Cl)cc(C)c1OCCNCc1ccccc1.O=C(O)C(=O)O | -3.66
33 | COc1ccc(C2=NOC3(CC(=O)N(c4ccc(F)cc4)C3=O)C2)cc1 (centres unmarked) | 15.5
34 | CCOc1ccccc1OCC(=O)Nc1c(C)n(C)n(-c2ccccc2)c1=O | -6.05
35 | COc1cc(CN2CCC(C(=O)N3CCN(c4ccccc4F)CC3)CC2)cc(OC)c1OC.O=C(O)C(=O)O | -22.6
36 | CCOc1cccc(C(=O)NC(=S)Nc2ccc(N3CCN(CC)CC3)cc2)c1 | -72.1
37 | COc1cccc(CN(C)CC(O)COC(c2ccccc2)c2ccccc2C)c1 (centres unmarked) | -72.1
38 | COc1ccc(OCC(O)CNCCNc2nccc(C(F)(F)F)n2)cc1 (centres unmarked) | -23.3
39 | COC(=O)c1oc2ccc(Br)cc2c1NC(C)=O | 3.19
40 | Cc1ccc(S(=O)(=O)N2CCN(CCNC(=O)C(=O)NCc3ccccc3)CC2)cc1 | 5.65
41 | CCOCCCNCc1cccc(OCc2ccc(F)cc2)c1 | -50.1
42 | CC(C)CNc1ncnc2c1sc1nc(N3CCOCC3)c3c(c12)CC(C)(C)OC3 | -4.77

Row | SMILES | hERG current change (%, negative = inhibition) at 10uM [%]
43 | Cc1ccc(-c2nnc(N3CCN(CCO)CC3)c3ccccc23)cc1 | -58.4
44 | CN(C(=O)c1cccc(S(=O)(=O)N2CCCCC2)c1)C1CCS(=O)(=O)C1 (centres unmarked) | 2.39
45 | Cc1nnc2ccc(N3CCCCC3)nn12 | 6.15
46 | C/C=C(\C)C(=O)NCCN1C2=NC[C@@H](Cc3ccccc3)N2C[C@H]1Cc1ccc(O)cc1 | 12.8
47 | CN(C)CC/C=C1/c2ccc(F)cc2Sc2ccc(Cl)cc21.Cl | 5.06
48 | CCOc1cccc2sc(N(CCN(C)C)C(=O)/C=C/c3cccs3)nc12.Cl | -40.7
49 | CC(C)N1C(=O)CC(Nc2ccc(N3CCOCC3)cc2)C1=O (centres unmarked) | 2.64
50 | Cc1ccc(-n2c(O)c(/C=N/c3ncc(Br)cc3Br)c(=O)[nH]c2=O)cc1 | 2.79
51 | COc1ccccc1C(=O)O/N=C(/c1ccncc1)c1ccc([N+](=O)[O-])cc1 | -67.9
52 | CCCCn1cnc2c([nH]c3ccccc32)c1=O | 15.7
53 | CCOC(=O)c1csc(NC(=O)c2ccccc2)n1 | -8.86
54 | Cc1cc(=O)[nH]c(SCC(=O)Nc2ccc(S(=O)(=O)N3CCOCC3)cc2)n1 | -3.3
55 | CN(CCc1ccccn1)C(=O)c1cccnc1Oc1ccccc1 | 11.3
56 | O=[N+]([O-])c1ccc(Cl)c(S(=O)(=O)/N=C(/c2ccccc2)N2CCOCC2)c1 | 3.91
57 | CCOC(=O)CCN(c1ccccc1)S(=O)(=O)c1ccc(-c2ccc(=O)[nH]n2)s1 | -29.3
58 | COc1ccc(C2C(C(=O)Nc3ccc(OC)c(OC)c3)c3ccccc3C(=O)N2C)cc1 (centres unmarked) | 27.7
59 | N#Cc1ccc(Oc2ccc(S(=O)(=O)N3CCCCC3)cn2)cc1 | -24.7
60 | COc1cc(OC)cc(C(=O)NCC(=O)OC2CCCCC2=O)c1 (centres unmarked) | -27.6
61 | COc1cc(-c2cc(C(=O)Nc3nc4ccccc4s3)c3ccccc3n2)cc(OC)c1OC | 35.9
62 | CCNC(=S)NC1CC2CCCC(C1)N2CCc1ccccc1 (centres unmarked) | -48.7
63 | Cc1ccc(OCCNC(=O)C2CC(=O)N(c3ccc(C)cc3)C2)cc1 (centres unmarked) | -4.5

Row | SMILES | hERG current change (%, negative = inhibition) at 10uM [%]
64 | O=C(CSc1nnc2c(n1)[nH]c1ccc(F)cc12)Nc1ccccc1F | 19.5
65 | CNCc1ccccc1Sc1ccc(OC)cc1.Cl | -30.4
66 | COC(=O)c1nnn(-c2nonc2N)c1CN1CCc2ccccc21 | 4.57
67 | O=C(CCC(=O)c1ccc(F)cc1)Nc1cccnc1 | 1.31
68 | Cc1ccc(C2C(C#N)=C(N)OC3=C2C(=O)CC(C)(C)C3)s1 (centres unmarked) | -4.59
69 | CCc1cc2c(CN3CCN(Cc4ccccc4)CC3)cc(=O)oc2cc1O | -35.5
70 | [Cl-].[NH3+]CCCn1c(C(=O)c2ccc(Cl)cc2)c2ccc(C(F)(F)F)cc2[n+]1[O-] | -79.2
71 | COc1ccc(NC(=O)c2oc3ccccc3c2NC(=O)C2CCCO2)cc1OC (centres unmarked) | -17.8
72 | CCOc1ccc(NC(=O)COc2ccc(C(=O)N3CCC(C(N)=O)CC3)cc2OC)cc1 | 9.91
73 | CCOC(=O)CNC(=O)Cn1cnc2c(nnn2-c2cccc(OC)c2)c1=O | 17.5
74 | COC(=O)CCN(C(=O)c1cc(OC)c(OC)c(OC)c1)c1ccccn1 | 6.81
75 | S=C1NCCOCCOCCNC(=S)N2CCOCCOCCN1CCOCCOCC2 | 5.22
76 | CCOc1ncccc1C(=O)Nc1ccc(F)c(Cl)c1 | 24.1
77 | Cc1ccc2c(c1)C(=C(C#N)C#N)C(=O)N2CCN1CCOCC1 | -38.6
78 | CC(C)(C)n1nnnc1C(c1ccc(F)cc1)N1CCC(C(N)=O)CC1.Cl (centres unmarked) | 11.3
79 | CC(/C=N/Nc1nncc(=O)[nH]1)=C\c1ccccc1 | 3.08
80 | COc1ccc(CCNC(=O)CN(c2ccccc2)S(C)(=O)=O)cc1OC | -8.06
81 | O=C(CN1C2CCCC1CC(NC(=O)c1ccccc1)C2)Nc1ccccc1C(F)(F)F (centres unmarked) | 6.14
82 | COC(=O)c1c(SCC(=O)NC2CCCCC2)[nH]c2ccccc2c1=O | -0.717
83 | CCCCCn1c(CCNC(=O)CCC)nc2ccccc21 | -57.2
